Reference: PubChem BioAssay (NCI)
About 79,000 compounds went through this panel and 15% of them were active in at least one assay; those are over-represented in the sample as a whole. The source made the active and inactive calls. Cut-off read from the data, not from the text of the source: active = growth inhibition above about 70%; inactive = the rest.

What was measured:
[1] = NCI Yeast Anticancer Drug Screen. Data for the rad52 strain (AID 147);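 note: 0% = growth of vehicle-treated control cultures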; conditions: S. cerevisiae rad52 mutant growth inhibition, active compounds read high
Method in brief: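 Compounds are applied to a genetically defined yeast strain lacking normal DNA damage repair, and inhibition of growth is expressed relative to cultures given vehicle only.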

[2] = NCI Yeast Anticancer Drug Screen. Data for the wt1 strain (AID 149);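 note: 0% = growth of vehicle-treated wt1 cultures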; conditions: S. cerevisiae wt1 strain (SPY 50644) growth inhibition, active compounds read high
Method in brief: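 Using yeast strain wt1, compound-induced growth inhibition was determined against vehicle-treated cultures.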

[3] = NCI Yeast Anticancer Drug Screen. Data for the rad50EPP+ strain (AID 151);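 note: 0% = growth of vehicle-treated control cultures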; conditions: S. cerevisiae rad50 mutant strain, active compounds read high
Method in brief: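 Compounds were applied to the rad50EPP+ yeast strain, which bears a defined DNA repair alteration, and growth inhibition was determined relative to vehicle-treated cultures.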

[4] = NCI Yeast Anticancer Drug Screen. Data for the mgt1 strain (AID 153); conditions: S. cerevisiae mgt1 mutant growth inhibition, active compounds read high
Method in brief: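 Strain: mgt1 yeast, one of a set carrying defined DNA damage repair or cell cycle control alterations. Compound-treated growth compared with vehicle.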

[5] = NCI Yeast Anticancer Drug Screen. Data for the rad50 strain (AID 155);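 note: 0% = growth of vehicle-only cultures of the same strain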; conditions: S. cerevisiae rad50 strain growth inhibition, active compounds read high
Method in brief: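 Relative growth inhibition (compound vs vehicle) was measured in yeast with a defined repair-gene alteration.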

[6] = NCI Yeast Anticancer Drug Screen. Data for the mec2-1 strain (AID 157); conditions: S. cerevisiae mec2-1 strain, active compounds read high
Method in brief: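 Strain: mec2-1 (DNA repair/cell cycle alteration). Compound exposure, then growth measured; inhibition expressed relative to vehicle.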

[7] = NCI Yeast Anticancer Drug Screen. Data for the rad14 strain (AID 159);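 note: 0% = growth of vehicle-treated control cultures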; conditions: S. cerevisiae rad14 strain growth inhibition, active compounds read high
Method in brief: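 Screen for anticancer potential: a yeast strain altered in DNA damage repair is grown with compound, and reduced growth is quantified against vehicle controls.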

[8] = NCI Yeast Anticancer Drug Screen. Data for the sgs1 mgt1 strain (AID 161);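 note: 0% = growth of cultures given vehicle only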; conditions: S. cerevisiae sgs1 mgt1 strain, active compounds read high
Method in brief: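 Mutant yeast exposed to compound; growth scored against vehicle-only wells.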

[9] = NCI Yeast Anticancer Drug Screen. Data for the CLN2oe strain (AID 163);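 note: 0% = growth of vehicle-only control cultures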; conditions: S. cerevisiae CLN2oe strain, active compounds read high
Method in brief: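 Growth of a genetically modified yeast strain is measured after compound exposure and compared with cultures given vehicle alone.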

[10] = NCI Yeast Anticancer Drug Screen. Data for the cln2 rad14 strain (AID 165);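 note: 0% = growth equal to vehicle treated cultures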; conditions: S. cerevisiae cln2 rad14 strain, active compounds read high
Method in brief: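 Compounds are applied to the cln2 rad14 yeast strain, and growth is then compared with that of vehicle-treated cultures to give inhibition.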

[11] = NCI Yeast Anticancer Drug Screen. Data for the bub3 strain (AID 167); conditions: S. cerevisiae bub3 mutant strain, active compounds read high
Method in brief: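 Screening used yeast with an engineered genetic alteration affecting cell cycle control. Compound-exposed cultures were compared with vehicle cultures, and reduced growth was taken as inhibition.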

[12] = NCI Yeast Anticancer Drug Screen. Data for the wt2 strain (AID 169);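 note: 0% = growth of vehicle-treated yeast cultures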; conditions: S. cerevisiae wt2 strain growth inhibition, active compounds read high
Method in brief: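 This strain belongs to a panel of yeast strains with defined genetic alterations in DNA damage repair or cell cycle control. Compounds are applied, and growth inhibition is measured against vehicle-treated cultures.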

[13] = NCI Yeast Anticancer Drug Screen. Data for the sgs1 strain (AID 173);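 note: 0% = growth of vehicle-only control cultures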; conditions: S. cerevisiae sgs1 mutant, active compounds read high
Method in brief: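 Growth of a yeast strain bearing a defined genetic alteration is measured after compound treatment. Inhibition is expressed relative to vehicle-only controls.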

[14] = NCI Yeast Anticancer Drug Screen. Data for the mlh1 rad18 strain (AID 175); conditions: S. cerevisiae mlh1 rad18 strain growth inhibition, active compounds read high
Method in brief: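 Read-out is yeast growth inhibition, calculated against vehicle-only controls. The compound was applied to a strain engineered with DNA damage repair alterations.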

[15] = NCI Yeast Anticancer Drug Screen. Data for the rad18 strain (AID 177); conditions: S. cerevisiae rad18 mutant growth inhibition, active compounds read high
Method in brief: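 Growth of the mutant yeast strain after compound exposure, normalised to vehicle-only cultures.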

[16] = NCI Yeast Anticancer Drug Screen. Data for the mlh1 strain (AID 171);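 note: 0% = growth of vehicle-treated control cultures of the same strain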; conditions: S. cerevisiae mlh1 strain growth inhibition, active compounds read high
Method in brief: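 Growth of the mutant yeast strain after compound exposure, expressed as inhibition relative to vehicle-only controls.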

[17] = at 5.0 µM (retest, dose inferred, filed as 0.5)
[18] = at 50.0 µM (retest, dose inferred, filed as 5.0)

Measured: growth inhibition

CCNc1nnc(CSc2nc(-c3ccccc3)c(-c3ccccc3)[nH]2)s1
active: [1]; at 33.0 µM 86% | [1]; at 100.0 µM 80% | [2]; at 33.0 µM 81% | [2]; at 100.0 µM 77% | [4]; at 33.0 µM 87% | [4]; at 100.0 µM 73% | [5]; at 33.0 µM 77% | [5]; [18] 94% | [5]; at 50.0 µM 79.3% | [5]; at 100.0 µM 76% | [6]; at 33.0 µM 73% | [6]; [18] 93% | [6]; at 100.0 µM 77% | [8]; [18] 97% | [9]; at 33.0 µM 85% | [9]; at 100.0 µM 76% | [10]; [18] 97% | [10]; at 50.0 µM 75% | [11]; at 33.0 µM 87% | [11]; [18] 97% | [11]; at 50.0 µM 85.2% | [11]; at 100.0 µM 82% | [12]; at 33.0 µM 92% | [12]; at 100.0 µM 83% | [13]; at 33.0 µM 71% | [13]; at 100.0 µM 80% | [14]; [18] 93% | [14]; at 50.0 µM 86.3% | [15]; at 33.0 µM 89% | [15]; at 100.0 µM 79%
inactive: [1]; at 1.2 µM -6% | [1]; at 3.7 µM 14% | [1]; at 11.0 µM -1% | [2]; at 1.2 µM -4% | [2]; at 3.7 µM -9% | [2]; at 11.0 µM -19% | [3]; at 1.2 µM 9% | [3]; at 3.7 µM 13% | [3]; at 11.0 µM 12% | [3]; at 33.0 µM 4% | [3]; at 100.0 µM 5% | [4]; at 1.2 µM -9% | [4]; at 3.7 µM -11% | [4]; at 11.0 µM -18% | [5]; at 1.2 µM -3% | [5]; at 3.7 µM -15% | [5]; [17] 7% | [5]; at 11.0 µM -13% | [6]; at 1.2 µM 8% | [6]; at 3.7 µM 0% | [6]; [17] -8% | [6]; at 11.0 µM -8% | [6]; at 50.0 µM 66% | [7]; at 1.2 µM -10% | [7]; at 3.7 µM -4% | [7]; at 11.0 µM -51% | [7]; at 33.0 µM 58% | [7]; at 100.0 µM 55% | [8]; [17] 7% | [8]; at 50.0 µM 64.8% | [9]; at 1.2 µM 5% | [9]; at 3.7 µM -7% | [9]; at 11.0 µM 5% | [10]; [17] 4% | [11]; at 1.2 µM -10% | [11]; at 3.7 µM -29% | [11]; [17] 36% | [11]; at 11.0 µM -23% | [12]; at 1.2 µM -3% | [12]; at 3.7 µM -9% | [12]; at 11.0 µM -37% | [13]; at 1.2 µM 23% | [13]; at 3.7 µM 18% | [13]; at 11.0 µM 18% | [14]; [17] -1% | [15]; at 1.2 µM 12% | [15]; at 3.7 µM 16% | [15]; at 11.0 µM 13%

[O-][n+]1c2ccc(O)cc2nc2ccc(Br)cc21
active: [1]; at 33.0 µM 83% | [1]; at 100.0 µM 85% | [3]; at 33.0 µM 75% | [3]; at 100.0 µM 77% | [4]; at 33.0 µM 85% | [4]; at 100.0 µM 87% | [5]; at 33.0 µM 87% | [5]; [18] 96% | [5]; at 50.0 µM 88.5% | [5]; at 100.0 µM 87% | [6]; [18] 81% | [6]; at 50.0 µM 78.8% | [7]; at 100.0 µM 81% | [8]; [18] 86% | [10]; [18] 88% | [11]; at 33.0 µM 78% | [11]; [18] 74% | [11]; at 50.0 µM 84% | [11]; at 100.0 µM 70% | [16]; at 33.0 µM 75% | [16]; at 100.0 µM 84% | [14]; [18] 93% | [14]; at 50.0 µM 92.2% | [15]; at 33.0 µM 90% | [15]; at 100.0 µM 90%
inactive: [1]; at 1.2 µM 1% | [1]; at 3.7 µM 16% | [1]; at 11.0 µM 42% | [2]; at 1.2 µM 1% | [2]; at 3.7 µM 14% | [2]; at 11.0 µM 22% | [2]; at 33.0 µM 45% | [2]; at 100.0 µM 67% | [3]; at 1.2 µM 6% | [3]; at 3.7 µM 20% | [3]; at 11.0 µM 55% | [4]; at 1.2 µM 4% | [4]; at 3.7 µM 21% | [4]; at 11.0 µM 46% | [5]; at 1.2 µM 2% | [5]; at 3.7 µM 18% | [5]; [17] 36% | [5]; at 11.0 µM 56% | [6]; at 1.2 µM -1% | [6]; at 3.7 µM 12% | [6]; [17] 2% | [6]; at 11.0 µM 25% | [6]; at 33.0 µM 49% | [6]; at 100.0 µM 61% | [7]; at 1.2 µM 2% | [7]; at 3.7 µM 7% | [7]; at 11.0 µM 29% | [7]; at 33.0 µM 67% | [8]; [17] 30% | [8]; at 50.0 µM 65% | [9]; at 1.2 µM 14% | [9]; at 3.7 µM 21% | [9]; at 11.0 µM 40% | [9]; at 33.0 µM 54% | [9]; at 100.0 µM 64% | [10]; [17] 16% | [10]; at 50.0 µM 49% | [11]; at 1.2 µM 5% | [11]; at 3.7 µM 16% | [11]; [17] 32% | [11]; at 11.0 µM 41% | [16]; at 1.2 µM 2% | [16]; at 3.7 µM 15% | [16]; at 11.0 µM 29% | [14]; [17] 50% | [15]; at 1.2 µM 5% | [15]; at 3.7 µM 21% | [15]; at 11.0 µM 57%
